This is a sample that favours compounds with a hit; in the whole collection about 1.3% have one here.
TRPML1 ag = activates the human TRPML1 channel | TRPML1-expressing cells, Ca2+ dye fluorescence, FDSS | 0.12% of 410,000 active | Q9GZU1 | activation, % (no concentration beside the values); note: 0% is about no effect
Target sequence (Q9GZU1 whole entry, looked up): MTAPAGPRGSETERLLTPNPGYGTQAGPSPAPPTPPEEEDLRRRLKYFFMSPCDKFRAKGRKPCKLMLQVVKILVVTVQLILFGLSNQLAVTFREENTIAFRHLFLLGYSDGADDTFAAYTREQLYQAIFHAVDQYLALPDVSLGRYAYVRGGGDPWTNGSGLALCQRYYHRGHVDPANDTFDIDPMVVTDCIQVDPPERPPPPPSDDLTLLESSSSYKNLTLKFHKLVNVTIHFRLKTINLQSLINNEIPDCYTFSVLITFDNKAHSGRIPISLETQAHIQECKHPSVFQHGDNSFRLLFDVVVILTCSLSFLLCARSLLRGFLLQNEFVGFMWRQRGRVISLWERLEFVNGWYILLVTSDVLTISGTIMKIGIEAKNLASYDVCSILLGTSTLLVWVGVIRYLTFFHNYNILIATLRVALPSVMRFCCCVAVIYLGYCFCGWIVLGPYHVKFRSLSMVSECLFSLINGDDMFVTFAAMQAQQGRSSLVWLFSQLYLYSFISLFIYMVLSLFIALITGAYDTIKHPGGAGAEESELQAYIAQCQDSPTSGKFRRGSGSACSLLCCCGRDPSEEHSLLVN
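Cells: TRPML1-DL, 1X Tet inducer, ~16 h at 37 degrees C/5% CO2. Dye: ABD Ca8 no-wash + quencher, 45-90 min RT. Read: 10 s baseline, compound add, 110 s agonist phase; 54-4 EC80 (4uM final), 110 s antagonist phase.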
PKM2 activator = PKM2 (human) enzyme activation; P14618; purified PKM2, Kinase-Glo ATP luminescence, activation; response scale: 0% is enzyme alone, no compound; Potency, µM (series often up to 57.5 µM), inactives show top-dose activation, usual class: activators; 0.34% of 260,000 active; AID 1631; active = well fitted activation curve with a large enough effect; inconclusive = small, poorly fitted or top-dose-only effect; inactive = no such curve, though single readings can be large or run the other way; note: potency is the fitted concentration of half-maximal effect; % is set by controls: 0 for no effect and ±100 for the full control effect; nearly all actives have a fitted effect of over 55% in size
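Purified hPK-M2 (>95%) run at intermediate activity with 0.1 mM ADP and 0.5 mM PEP in 50 mM imidazole pH 7.2, KCl, MgCl2; 1 h room temperature. ATP formed read by Kinase-Glo luminescence; normalized to uninhibited and no-enzyme controls.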
TRPML1 blocker = human mucolipin-1 channel inhibition. TRPML1-inducible cells, Ca2+ dye fluorescence, FDSS; active compounds read low; inhibition of EC80 agonist-evoked calcium signal. 0.02% of 390,000 active. activity change, negative = inhibition, % (concentration not given with the values). Q9GZU1; in the data active = activity change below about -50%; inconclusive = between about -30% and that limit;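 note: stimulus is agonist 54-4 at its EC80 concentration; % is set by controls: 0 for no effect and ±100 for the full control effect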
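TRPML1-DL cells, Tet-induced overnight (~16 h, 37 °C) at 1,500 cells/well, were loaded with Ca8 no-wash dye plus quencher for 45-90 min at room temperature. Compounds were pinned during FDSS kinetic reading; agonist 54-4 at EC80 (4 uM final) then added.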
BRCA1 expr up = BRCA1 expression activation | MCF7-BRCA1-FFLuc reporter, luminescence, 48 h; response scale: scaled: vehicle 0%, 10 µM genistein 100% | Potency, µM (top dose mostly 46.1 µM), inactives show top-dose activation, actives largely listed as activators | 1.1% of 380,000 active | AID 624202; active = well fitted activation curve with a large enough effect; inconclusive = small, poorly fitted or top-dose-only effect; inactive = no such curve, though single readings can be large or run the other way; note: potency is the fitted concentration of half-maximal effect; nearly all actives have a fitted effect of over 80% in size
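Cells: MCF7-BRCA1-FFLuc, 2000/well. Exposure: 48 h, 37 °C, 5% CO2. Read: luminescence, 15 min post-substrate. Controls: genistein 10 microM (maximal activation), DMSO (neutral).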
TSG101-PTAP inh = blocks PTAP/TSG101 interaction to inhibit HIV-1 budding; Fluorescence polarization, FITC-PTAP peptide / Tsg101 binding; Potency, µM (highest dose often 115 µM), for the others: top-dose activity change, negative = inhibition, hits mostly inhibitors; 340,000 tested, under 10 active; active = well fitted inhibition curve with a large enough effect in the main read-out, with a control signal flat, not every such curve was filed as active; inconclusive = small, poorly fitted or top-dose-only effect, or effect the other way, or a change in a side signal; inactive = no such curve, though single readings can be large or run the other way; note: potency is the fitted concentration of half-maximal effect; % of control where 0% means no effect
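FP read-out: FITC-PTAP peptide, 50 nM final, binding Tsg101 binding domain, 10 uM final; 20 min, r.t.; 10 mM HEPES pH 7.5, 0.15 M NaCl, 0.01% Tween 20, 3 mM EDTA, 0.1 mM TCEP.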
IL2 activator = activates IL-2 in a cell-based reporter assay; activation, % (series mostly up to about 46 µM); 0.065% of 360,000 active; IL-2 activation reporter assay, cell-based qHTS; stimulated with anti-CD3/CD4/CD28 beads; in transgenic mouse T cells; note: 0% is about no effect
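First, unstimulated transgenic mouse T cells were exposed to compound for 60 min. Next, anti-CD3/anti-CD4-coated beads with anti-CD28 were added. Finally, after 18 h at 37 degrees C, EGFP and DsRed were imaged.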
* marks the source's active call; other numbers are inactive results; ? = inconclusive; . = no result given; [ ] = dose if it differs, or a comment. Cut-off read from the data, not from the text of the source, unless noted: active = activation above about 50%; inconclusive = mostly about 30% to 49%; inactive = weaker than that.

SMILES | TRPML1 ag | PKM2 activator | TRPML1 blocker | BRCA1 expr up | TSG101-PTAP inh | IL2 activator
NC(=NCc1ccccc1)c1cccc([N+](=O)[O-])c1 | 1 | -1%[11.5 µM] | 10 | -33% | -3% | 1
O=C(Cc1cccs1)NCc1cccc(Br)c1 | -1 | . | -1 | 4µM* | -9% | -1
Cc1ccccc1NC(=O)c1ccccc1OCC(=O)Nc1ccc(Br)cc1 | 0 | . | . | -41% | . | .
Cc1ccc(N=Cc2sc(O)c3ccccc23)c(C)c1 | 6 | -2% | 21 | 3.2µM* | ? | 0
COC(=O)C(Cc1ccc(O)cc1)N1Cc2ccccc2C1=O (stereo not given) | 0 | . | -24 | 10µM* | -7% | -1
Cc1ccc(OCCc2csc(N)n2)cc1 | 0 | 3% | -10 | 91% | -2% | -1
Cc1cc(N=NC(=O)c2ccccc2O)c2ccccc2c1O | 4 | -11% | 1 | 5.6µM* | -5% | -2
S=C(Nc1ccccn1)c1ccccn1 | -1 | -38% | -15 | 7.1µM* | -1% | -4
Nc1cc(Cl)nc(N/N=C/c2ccccc2[N+](=O)[O-])n1 | 0 | 5% | -7 | 11µM* | 0% | 0
CC(=O)Nc1ccc(/C=C2\C=Cc3ccccc32)cc1 | 1 | . | . | ? | . | .
CC1CCCN(c2nc3ccsc3c(=O)s2)C1 (stereo not given) | 1 | -1% | -2 | 13µM* | -2% | -3
O=C(CN1C(=O)CCC1=O)Nc1nc(-c2nc3ccccc3s2)cs1 | -1 | -7% | -11 | 5µM* | 0% | -2
CCN(CC)c1ccc2cc(-c3nc(-c4ccc(OC)cc4)cs3)c(=O)oc2c1 | 118* | -7% | -26 | -13% | ? | 13
Cc1ccc(NC(=O)c2ccccc2)cc1 | 0 | -15% | 1 | 3.5µM* | -6% | -3
O=CNc1ccc(/C=C/c2ccnc3ccccc23)cc1 | -1 | . | . | 29% | . | .
Clc1ccccc1-c1cc2nc(NCCCn3ccnc3)ccn2n1 | 1 | . | . | 10µM* | . | 0
Cc1ccc2oc(-c3ccccc3)nc2c1 | -1 | -5% | 8 | ? | -1% | 0
O=C(NC1CCCCCCC1)c1ccc(F)cc1 | 2 | . | 20 | 2.8µM* | -4% | 0
O=C(Nc1ccccc1F)NC1CCCCCCC1 | 1 | -1% | -1 | 3.5µM* | -9% | -1
O=S(=O)(Nc1cccc2ccccc12)c1ccc2ccccc2c1 | 3 | . | -15 | -35% | . | .
Cc1cccc(/C(N)=N/OC(=O)C23CC4CC(CC(C4)C2)C3)c1 | 1 | -1% | -9 | 10µM* | -4% | 0
CCCCCCc1cc2cc(-c3nnc(-c4cccc(Cl)c4)o3)c(=O)oc2cc1O | 14 | . | 40 | . | . | .
COCCNc1c(-c2ccc(OC)c(OC)c2)nc2ccc(Cl)cn12 | -1 | -7% | -4 | 6% | 0% | 1
COc1ccc(NC(=S)Nc2ccccn2)c(OC)c1 | -1 | -4% | -3 | 5.6µM* | -8% | -2
CCc1ccc(NC(=O)N2CCN(Cc3cc(=O)n4nc(-c5ccccc5OC)sc4n3)CC2)cc1 | -1 | . | 45 | 0% | . | .
SMILES | TRPML1 ag | PKM2 activator | TRPML1 blocker | BRCA1 expr up | TSG101-PTAP inh | IL2 activator
COc1cccc(-c2nnc(-c3ccc4ccccc4c3)o2)c1 | 2 | . | 5 | ? | -1% | -1
O=C(Nc1nc2ccccc2s1)c1c(F)cccc1Cl | 0 | -4%[11.5 µM] | -6 | 10µM* | 2% | 0
S=C(NCCc1ccccc1)N1CCc2ccccc2C1 | 1 | 2% | 1 | 10µM* | -3% | -3
COc1ccccc1/C=C/C(=O)NCCc1ccccn1 | -1 | -1% | 22 | 3.2µM* | -1% | 0
Cc1c(Cl)cccc1NC(=O)CC(c1cccs1)N1Cc2ccccc2C1=O (stereo not given) | 1 | . | -11 | 0% | . | .
Nc1nc(N)nc(COc2ccccc2)n1 | 1 | -9% | -14 | 4.5µM* | -7% | -1
CCOc1ccc(NC(=O)COC(=O)c2ccccc2OCc2ccccc2Br)cc1 | 0 | . | . | 0% | . | .
CC(C)(C)n1ncc2c(=O)n(Cc3ccc(-c4ccccc4C#N)cc3)cnc21 | 2 | . | -7 | . | . | .
CN(C)C(=O)c1ccc(NC(=O)c2cncc(Br)c2)cc1 | 0 | -20% | -10 | 11µM* | -9% | 2
CC(=O)c1cccc(NC(=O)COC(=O)c2ccccc2OCc2cccc(Br)c2)c1 | 0 | . | . | 13% | . | .
CCOc1ccccc1CNC(=O)Cn1ncn2nc(-c3cccs3)cc2c1=O | 1 | . | -14 | . | . | .
CCCC(=O)Nc1ccc(NC(=O)c2cccc(OC)c2)cn1 | 1 | -1% | 2 | -1% | 0% | 1
CCOc1ccc(/C=C/C(=O)Oc2ccc(OC)cc2)cc1 | 0 | 3%[11.5 µM] | 17 | -5% | -4% | 0
COc1cccc(C(=O)Nc2ccc(C(=O)O)cc2)c1 | 0 | -2% | 29 | 10% | -1% | -5
NC1C(N)C(N)C1N (stereo not given) | 0 | . | . | 21% | . | .
Cc1ccc(/C=N/NC(=O)c2cccs2)cc1[N+](=O)[O-] | 1 | -3% | 12 | 13µM* | -7% | -3
Cc1ccc(Nc2nc(COC(=O)COc3ccc(C=O)cc3)cs2)cc1 | 2 | -1% | 6 | ? | 3% | 2
Cn1c(SCc2ccc(F)cc2)nnc1-c1ccccn1 | -1 | 9% | 1 | 4.5µM* | -4% | 1
CCC(=O)Nc1cccc(-c2cc3ccccc3oc2=O)c1 | -1 | 1% | 16 | 10µM* | -2% | 0
CCOC(=O)c1cccc(NC(=O)CC2C(=O)N(c3ccc(F)cc3)C(=O)N2Cc2cccc(OC)c2)c1 (stereo not given) | 0 | . | -8 | . | . | .
Cc1ccc(Cl)cc1NC(=O)CSc1nc2ccccc2c2nc(-c3ccccc3)nn12 | 2 | . | -6 | . | . | .
Cc1nc2c(-c3ccccc3)c(C)nn2c(C)c1CCC(=O)NCc1ccc(F)cc1 | -1 | . | -20 | -8% | . | .
